The campaign covered roughly 48,000 compounds. About 13,000 (27%) showed an effect of 50% or more. The list shows a part of the results.
system: Wolbachia pipientis; experiment: Anti-Wolbachia Cell-Based Screen; assay type: functional; parameters: scale not given: in the data most compounds retested in dose-response had high values; conditions: 5 µM

| Structure (SMILES) | Percent Effect |
| --- | --- |
| Cc1nc(C)c(C(=O)N2CCc3nnc(C4CCCN4C)n3CC2)s1 (stereo not given) | 98.46% |
| O=C(O)c1cnc(-c2cccc3c2CCNC3)c(Cl)c1 | 123.8% |
| Cc1ccc(CN2Cc3nnn(C)c3C(COCC(=O)N(C)C)C2)s1.O=C(O)C(F)(F)F (stereo not given) | 83.68% |
| O=C1NCc2ccccc2CC12CCN(Cc1ccccc1Cl)CC2 | 119.1% |
| Cn1cccc1C(=O)N1CCC2(CCCN2c2ncccn2)CC1.O=C(O)C(F)(F)F | 1.069% |
| CCOC(=O)C1CN(S(C)(=O)=O)Cc2ncn(CC)c21 (stereo not given) | 9.527% |
| O=C(c1ccc(C2CCCN2)s1)N1CCN(C(=O)N2CCOCC2)CC1 (stereo not given) | 14.1% |
| CCOc1ccc2nc(CN3CCC(CNC(C)=O)C3)ccc2c1 (stereo not given) | 0.9569% |
| CO[C@@H]1CCN(Cc2cnn(C)c2)[C@@H]2CN(Cc3ccco3)C[C@@H]21.O=C(O)C(F)(F)F.O=C(O)C(F)(F)F | 6.003% |
| Cc1cc(CNC(=O)CCc2c(C)nc3cc(O)nn3c2C)no1 | 92.65% |
| Cc1ccc(N2CCC3(CC2)CC(OCC(C)C)C3)nn1.O=C(O)C(F)(F)F | -76.25% |
| CC(=O)N(Cc1ncc(C)o1)C1CCN(Cc2cccc(C#N)c2)C1 (stereo not given) | -1.585% |
| COc1cc(OC)cc(N2CCC(NCc3cccs3)C2=O)c1 (stereo not given) | -13.31% |
| O=C1[C@@H]2CCN(Cc3ccc(F)cc3)C[C@@H]2OCCN1c1cccnc1 | -21% |
| O=C1NCC[C@]12CN(Cc1ccco1)C[C@H]2c1ccccc1 | 13.69% |
| CCN(CC)C(=O)CCn1ncc2c(Cl)cccc21 | 18.4% |
| O=S(=O)(c1cccnc1)N1CCN(CCn2ccnc2)CC1 | 2.586% |
| COCc1cc(NCc2cccnc2Oc2ccc(C)nc2)ncn1 | -2.689% |
| OC(CN(Cc1ccccc1)Cc1cccnc1)c1ccco1 (stereo not given) | -6.799% |
| CC(C)(C)c1nnc(CN2CCN(CC(O)c3ccccc3)CC2)o1 (stereo not given) | -4.717% |
| CCOC(=O)C1CCN(C(=O)CN2CCCC2c2ccccc2C)CC1 (stereo not given) | -25.1% |
| N#Cc1cccc(N2CCCC3(CN(C(=O)c4ccc[nH]4)CCO3)C2)c1 (stereo not given) | -1.292% |
| CS(=O)(=O)NC(=O)CCc1cccc(OC2CCCC2)c1 | 2.726% |
| CC(=O)Nc1ccc(Cl)c(C(=O)N(C)C(C)c2ccon2)c1 (stereo not given) | 2.031% |
| CCN(C)CC(=O)N1CCc2nc(NC)nc(C(=O)N3CCCC3)c2C1 | 92.7% |

| Structure (SMILES) | Percent Effect |
| --- | --- |
| O=C(NCCn1ccnc1)C1(c2ccc3c(c2)OCCO3)CCCC1 | 33.12% |
| c1cnn(CC2CCN(c3nc(C4CC4)nc4c3CCNCC4)CC2)c1 | 9.099% |
| O=C(c1ccoc1)N1CCC2(CCCN(c3ncc(F)cn3)C2)C1 (stereo not given) | 105.6% |
| COC1CCN(C(=O)Cn2cccc(C(F)(F)F)c2=O)C1 (stereo not given) | -0.2293% |
| COc1ccc(C(=O)NCC(c2cccn2C)N2CCCC2)cc1OC (stereo not given) | 118.2% |
| OCC(O)CSCc1nnc(-c2cccc(F)c2)o1 (stereo not given) | 6.518% |
| CNS(=O)(=O)CC(=O)N(Cc1c(F)cccc1Cl)C1CC1 | -9.118% |
| CN1CCN(c2cnn(CCn3cccn3)c(=O)c2)CC1 | 1.729% |
| CN(C)c1ccc(C(=O)N(Cc2ccncc2)CC2CCCO2)nn1 (stereo not given) | -20.14% |
| Cc1nnc(CN(C)CCCOc2cccc(Cl)c2)o1 | -9.851% |
| Nc1cnc(-c2ccc(F)cc2Cl)cn1 | 2.9% |
| O=C(Cn1c(=O)n(Cc2ccco2)c2ncccc21)NC1CC1 | 115.8% |
| CC(NC(=O)c1csnn1)c1ccc(OCC2CC2)c(F)c1 (stereo not given) | 3.063% |
| N#Cc1cccc(Cl)c1NCCCc1nc(=O)[nH][nH]1 | -19.22% |
| Cc1cnn(C2CCCN(C(=O)CCCOc3cccc(F)c3)C2)c1 (stereo not given) | 4.981% |
| Cc1ccc(CC(=O)N2CCCC(c3cc(C)[nH]n3)C2)cn1 (stereo not given) | -0.4689% |
| Fc1ccc(NC2CCCN(Cc3ccncc3)C2)cc1 (stereo not given) | 7.502% |
| O=C(O)C(F)(F)F.O=C([C@H]1CC[C@@H]2[C@@H](CCN2Cc2ccsc2)O1)N1CCOCC1 | -4.642% |
| CC(NC(=O)NCCCc1n[nH]c(N)c1C#N)c1ccccc1 (stereo not given) | 11.96% |
| Cc1ncc(-c2nc3cc(S(=O)(=O)N4CCCC4)ccc3n2C)cn1 | -2.365% |
| O=C(c1ccc(Cn2cc(Br)cn2)cc1)N1CCOCC1 | -22.08% |
| CCOC(=O)c1n[nH]cc1CN1CCOC(Cc2ccc(OC)cc2)C1 (stereo not given) | -36.24% |
| CC1CCCN(c2ccccc2OCC(=O)N2CCOCC2)C1 (stereo not given) | -4.736% |
| CCN(CC)CCCN1CCC(NC(=O)OC(C)(C)C)CC1 | 13.41% |
| CCn1nc(C)c(CNC(=O)NCC(C)(O)c2ccco2)c1C (stereo not given) | -13.65% |

| Structure (SMILES) | Percent Effect |
| --- | --- |
| CCN(CC)S(=O)(=O)CC(=O)Nc1ccsc1 | -11.66% |
| O=C(CCn1ccc2ccccc21)N1CCN(Cc2cccnc2)CC1 | -2.767% |
| CC(C)(C)n1cc(CNC2CCN(C(=O)c3ccoc3)CC2)cn1.Cl | 4.064% |
| CC(C)c1nn(C)c(N(C)C)c1CNC1CCN(C2CC2)CC1.Cl | -24.68% |
| CS(=O)(=O)NC[C@H]1Cn2c(-c3ccccc3)cnc2CO1 | -16.47% |
| CCc1nc(C2CCCN(C(=O)c3cccc(Cl)c3)C2)no1 (stereo not given) | 126.3% |
| COc1ccc(C2OC(COc3ccccc3Br)=NN2C(C)=O)cc1 (stereo not given) | -8.819% |
| Cc1nc2sccn2c1C(=O)N1CCc2c(nc(N(C)C)[nH]c2=O)C1 | 14.79% |
| CNC(=O)c1ccc(OC2CCN(S(C)(=O)=O)CC2)c(Cl)c1 | -16.21% |
| CN(C)CC(=O)N1C[C@H]2CCC[C@@]2(COc2ccccn2)C1.O=C(O)C(F)(F)F | -2.413% |
| CCOc1ncccc1C(=O)N1CCCC(n2nc(C)nc2C)C1 (stereo not given) | -3.094% |
| O=C(Cc1cccnc1)NC1COc2ccccc2C1=O (stereo not given) | -10.11% |
| CNCc1cc(F)ccc1Oc1ccc(F)cc1 | 114.4% |
| Cn1ccnc1CN1CCC2(CC1)CN(CC1CC1)C(=O)CO2 | -0.08379% |
| Cc1ccc(-c2cc(N)c(=O)n(CC(=O)NCC3CC3)n2)s1 | -0.7868% |
| Cc1nn(C)c(N(C)C)c1CNCc1cccc(Br)c1 | -4.706% |
| CCS(=O)(=O)N1Cc2c(Cn3ccnc3)nn(C)c2C1 | -18.78% |
| CCOCC(O)CN1CCN(C(=O)c2cc(C)ccc2F)CC1 (stereo not given) | 114.4% |
| Cc1noc(C)c1CN(Cc1cccs1)C1CCS(=O)(=O)C1 (stereo not given) | 104.9% |
| COc1ccc(CCC2CCCN(C(=O)c3cnc(N)nc3C)C2)cc1 (stereo not given) | 107.8% |
| CCn1c(C)cc(C(=O)N2CCCC(n3ccnc3C)C2)c1C (stereo not given) | 101.9% |
| Cc1cc(CN(C)C(=O)c2cc3c([nH]c2=O)CCCC3=O)no1 | -8.225% |
| CO[C@@H]1CC[C@H]2[C@H]1OCCN2C(=O)c1ccc(C)o1 | -15.27% |
| COc1c(CNCc2cccc(Cn3ccnc3C)c2)c(C)nn1C.Cl | 162.7% |
| CCN(Cc1noc(CC(C)C)n1)Cc1ncccc1C(=O)O | 0.41% |

| Structure (SMILES) | Percent Effect |
| --- | --- |
| O=C1CCC2(CCCN(C(=O)c3ccc[nH]3)C2)CN1Cc1cccnc1 (stereo not given) | -3.42% |
| COc1cccc(CN2CC(O)CN(S(C)(=O)=O)CC2=O)c1OC (stereo not given) | 96.57% |
| CS(=O)(=O)c1snnc1C1CCN(Cc2cccc(O)c2)CC1 | 145.1% |
| CC(NC(=O)NCCS(C)(=O)=O)c1ccc2c(c1)CCC(=O)N2 (stereo not given) | 98.04% |
| COCC1CN(S(=O)(=O)c2cccc(F)c2)Cc2nccn2C1 (stereo not given) | 114.5% |
| CCC(c1nc(CC(C)C)nn1-c1ccccn1)n1cccn1 (stereo not given) | -7.483% |
| Cc1ccc(N2CC[C@H]3[C@@H]2CCC(=O)N3CCN2CCOCC2)nn1.O=C(O)C(F)(F)F | -26.64% |
| O=C(NCC(Cc1cccc(F)c1)N1CCCC1=O)c1ccccc1 (stereo not given) | -3.129% |
| CC(C)c1nc(C2CCCN2c2cnc3ccccc3n2)no1 (stereo not given) | -9.022% |
| COc1ccc([C@@H]2CN(C(=O)Cc3cccs3)C[C@H]2NC(C)=O)cc1 | 1.079% |
| O=C1NC2(CCc3ccccc31)CCN(C(=O)c1ccncc1)C2 (stereo not given) | 94.99% |
| NCc1cccc(-c2cccnc2C(=O)NCCN2CCCC2)c1 | 177.6% |
| CCn1ncc2c1C(COCC1CC1)CN(c1ccc(C)nn1)C2.O=C(O)C(F)(F)F.O=C(O)C(F)(F)F (stereo not given) | 84.42% |
| COCC(=O)NCCn1nc(-c2cc(C)oc2C)ccc1=O | 96.68% |
| O=C1OCCC1N1CCN(c2cnccn2)CC1 (stereo not given) | -13.03% |
| CC(C)(C)c1nc(CN(Cc2cccs2)C2CCS(=O)(=O)C2)cs1 (stereo not given) | 26.63% |
| CCCN1CCc2nc(N3CCOCC3)nc(NC(C)C)c2C1 | -9.413% |
| O=C(NCCn1cccc1)C1CCCOC1 (stereo not given) | 1.95% |
| Cc1cc(F)ccc1N1CCCC(NC(=O)CCCn2ccnc2)C1 (stereo not given) | 114.8% |
| CCN(CC)CCn1cnc(-c2ccccc2)c1-c1cnn(CC)c1 | 8.592% |
| O=C1NCCCCC1NC(=O)N1CCc2ccccc21 (stereo not given) | -9.694% |
| CCc1ccc(CN(C)Cc2nc(COc3ccccc3)no2)nc1 | 78.29% |
| Cn1ccnc1CN1CCCN(C(=O)c2ccc(O)nc2)CC1 | 99.8% |
| CCCn1ccnc1-c1nccn1CCN(C)C | -8.104% |
| Cc1cc(C(=O)NC2CCN(C(=O)Nc3cccnc3)CC2)c(C)o1 | 20.93% |

Source: ChEMBL document CHEMBL3988442, “University of Dundee, Small-Polar-MMV Screening Library” (2021)
